# Experimental data taken from article PMC11062922 (Nature Chemical Biology, 2023).
# Read-outs that look alike come from different tables or passages of the source.
# Key:
# ATM = tested on: ATM; design: species or system human, MV4-11 + K-562 + COLO205 + SK-N-BE2 + OVCAR-8; settings: read-out: apparent Kd, n = 1
# PIK3C3 = tested on: PIK3C3; design: species or system human, MV4-11 + K-562 + COLO205 + SK-N-BE2 + OVCAR-8; settings: read-out: apparent Kd; compound concentrations:100 nM and 1000 nM (sheet 'Samples'); n = 1
# AKT3 = tested on: AKT3; design: species or system human, MV4-11 + K-562 + COLO205 + SK-N-BE2 + OVCAR-8; settings: read-out: apparent Kd; compound concentrations:100 nM and 1000 nM (sheet 'Samples'); n = 1
# AURKB = tested on: AURKB; design: species or system human, MV4-11 + K-562 + COLO205 + SK-N-BE2 + OVCAR-8; settings: read-out: apparent Kd; compound concentrations:100 nM and 1000 nM (sheet 'Samples'); n = 1
# BMP2K = tested on: BMP2K; design: species or system human, MV4-11 + K-562 + COLO205 + SK-N-BE2 + OVCAR-8; settings: read-out: apparent Kd; compound concentrations:100 nM and 1000 nM (sheet 'Samples'); n = 1
# CSNK2A1;CSNK2A3 = tested on: CSNK2A1;CSNK2A3; design: species or system human, MV4-11 + K-562 + COLO205 + SK-N-BE2 + OVCAR-8; settings: read-out: apparent Kd; compound concentrations:100 nM and 1000 nM (sheet 'Samples'); n = 1
# CSNK2A2 = tested on: CSNK2A2; design: species or system human, MV4-11 + K-562 + COLO205 + SK-N-BE2 + OVCAR-8; settings: read-out: apparent Kd; compound concentrations:100 nM and 1000 nM (sheet 'Samples'); n = 1
# JAK1 = tested on: JAK1; design: species or system human, MV4-11 + K-562 + COLO205 + SK-N-BE2 + OVCAR-8; settings: read-out: apparent Kd; compound concentrations:100 nM and 1000 nM (sheet 'Samples'); n = 1
# Q6ZSR9 = Q6ZSR9 (human, UniProt Q6ZSR9); design: species or system MV4-11 + K-562 + COLO205 + SK-N-BE2 + OVCAR-8; settings: read-out: apparent Kd; compound concentrations:100 nM and 1000 nM (sheet 'Samples'); n = 1
# Chain of Q6ZSR9 (Q6ZSR9 whole entry, looked up): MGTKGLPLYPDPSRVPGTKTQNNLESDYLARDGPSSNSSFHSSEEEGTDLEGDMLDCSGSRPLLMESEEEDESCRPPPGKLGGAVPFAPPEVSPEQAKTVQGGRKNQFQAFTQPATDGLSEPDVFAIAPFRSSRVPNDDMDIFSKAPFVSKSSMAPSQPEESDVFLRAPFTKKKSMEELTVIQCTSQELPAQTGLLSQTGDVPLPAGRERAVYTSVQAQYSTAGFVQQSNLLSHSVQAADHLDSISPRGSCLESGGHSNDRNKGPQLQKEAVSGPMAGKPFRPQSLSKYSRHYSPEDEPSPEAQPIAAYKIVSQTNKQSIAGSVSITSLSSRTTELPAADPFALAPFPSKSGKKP
# ATR = tested on: ATR; design: species or system human, MV4-11 + K-562 + COLO205 + SK-N-BE2 + OVCAR-8; settings: read-out: apparent Kd; compound concentrations: 100 nM and 1000 nM (sheet 'Samples'), CATDS: 8.9801947735964505E-2; n = 1
# DJA1 = tested on: T1, DJA1; design: species or system human, MV4-11 + K-562 + COLO205 + SK-N-BE2 + OVCAR-8; settings: read-out: apparent Kd; compound concentrations: 100 nM and 1000 nM (sheet 'Samples'), CATDS: 8.0242865429316204E-2; n = 1
# T1 construct: gene DNAJA1
# MTOR = tested on: MTOR; design: species or system human, MV4-11 + K-562 + COLO205 + SK-N-BE2 + OVCAR-8; settings: read-out: apparent Kd; compound concentrations: 100 nM and 1000 nM (sheet 'Samples'), CATDS: 0.10171258605148099; n = 1
# NLK = tested on: NLK; design: species or system human, MV4-11 + K-562 + COLO205 + SK-N-BE2 + OVCAR-8; settings: read-out: apparent Kd; compound concentrations: 100 nM and 1000 nM (sheet 'Samples'), CATDS: 7.3825275535159302E-2; n = 1
# PIK3C2A = tested on: PIK3C2A; design: species or system human, MV4-11 + K-562 + COLO205 + SK-N-BE2 + OVCAR-8; settings: read-out: apparent Kd; compound concentrations: 100 nM and 1000 nM (sheet 'Samples'), CATDS: 6.5272193721358701E-2; n = 1
# PIK3CA = tested on: PIK3CA; design: species or system human, MV4-11 + K-562 + COLO205 + SK-N-BE2 + OVCAR-8; settings: read-out: apparent Kd; compound concentrations: 100 nM and 1000 nM (sheet 'Samples'), CATDS: 0.22105458504596001; n = 1
# PRKAG2 = tested on: PRKAG2; design: species or system human, MV4-11 + K-562 + COLO205 + SK-N-BE2 + OVCAR-8; settings: read-out: apparent Kd; compound concentrations: 100 nM and 1000 nM (sheet 'Samples'), CATDS: 7.5904360676084706E-2; n = 1
# PTK6 = tested on: PTK6; design: species or system human, MV4-11 + K-562 + COLO205 + SK-N-BE2 + OVCAR-8; settings: read-out: apparent Kd; compound concentrations: 100 nM and 1000 nM (sheet 'Samples'), CATDS: 7.5402432247591605E-2; n = 1
# RAB14 = tested on: RAB14; design: species or system human, MV4-11 + K-562 + COLO205 + SK-N-BE2 + OVCAR-8; settings: read-out: apparent Kd; compound concentrations: 100 nM and 1000 nM (sheet 'Samples'), CATDS: 6.8441155991484606E-2; n = 1
# STK16 = tested on: STK16; design: species or system human, MV4-11 + K-562 + COLO205 + SK-N-BE2 + OVCAR-8; settings: read-out: apparent Kd; compound concentrations: 100 nM and 1000 nM (sheet 'Samples'), CATDS: 0.118413696953623; n = 1
# CHEK1 = tested on: CHEK1; design: species or system human, MV4-11 + K-562 + COLO205 + SK-N-BE2 + OVCAR-8; settings: read-out: apparent Kd; compound concentrations:100 nM and 1000 nM (sheet 'Samples'); n = 1
# GRK6 = tested on: GRK6; design: species or system human, MV4-11 + K-562 + COLO205 + SK-N-BE2 + OVCAR-8; settings: read-out: apparent Kd; compound concentrations:100 nM and 1000 nM (sheet 'Samples'); n = 1
# PDGFRB = tested on: PDGFRB; design: species or system human, MV4-11 + K-562 + COLO205 + SK-N-BE2 + OVCAR-8; settings: read-out: apparent Kd; compound concentrations:100 nM and 1000 nM (sheet 'Samples'); n = 1
# RET = tested on: RET; design: species or system human, MV4-11 + K-562 + COLO205 + SK-N-BE2 + OVCAR-8; settings: read-out: apparent Kd; compound concentrations:100 nM and 1000 nM (sheet 'Samples'); n = 1
# RPS6KA6 = tested on: RPS6KA6; design: species or system human, MV4-11 + K-562 + COLO205 + SK-N-BE2 + OVCAR-8; settings: read-out: apparent Kd; compound concentrations:100 nM and 1000 nM (sheet 'Samples'); n = 1
# [1] = compound concentrations:100 nM and 1000 nM (sheet 'Samples')
compound,measurement,setting,value
Cc1cn2c(=O)cc(N3CCOCC3)nc2n1Cc1cccc(Cl)c1Cl [GSK2334006A],potency estimated from few doses,ATM; [1],0.28 µM
same,potency estimated from few doses,PIK3C3,0.0615 µM
NC(=O)Nc1sc(-c2ccc(F)cc2)cc1C(N)=O [GW789449X],potency estimated from few doses,AKT3,1.83 µM
same,potency estimated from few doses,AURKB,1.31 µM
same,potency estimated from few doses,BMP2K,1.26 µM
same,potency estimated from few doses,CSNK2A1;CSNK2A3,1.73 µM
same,potency estimated from few doses,CSNK2A2,1.13 µM
same,potency estimated from few doses,JAK1,0.711 µM
same,potency estimated from few doses,Q6ZSR9,1.37 µM
COC(=O)Nc1nc2ccc(Oc3ccc(NC(=O)Nc4cc(C(F)(F)F)ccc4F)cc3)cc2s1.Cl [GW693917A],potency estimated from few doses,ATM; [1],0.222 µM
Fc1ccc(-c2ncn(CCCN3CCOCC3)c2-c2ccccn2)cc1 [SB-211742],potency estimated from few doses,"ATM; compound concentrations: 100 nM and 1000 nM (sheet 'Samples'), CATDS: 0.213303269988698",0.181 µM
same,potency estimated from few doses,ATR,0.854 µM
same,potency estimated from few doses,DJA1,1.13 µM
same,potency estimated from few doses,MTOR,0.648 µM
same,potency estimated from few doses,NLK,1.42 µM
same,potency estimated from few doses,PIK3C2A,2.11 µM
same,potency estimated from few doses,PIK3CA,0.172 µM
same,potency estimated from few doses,PRKAG2,1.31 µM
same,potency estimated from few doses,PTK6,1.33 µM
same,potency estimated from few doses,RAB14,1.79 µM
same,potency estimated from few doses,STK16,0.479 µM
COc1cc(Nc2cnc(C#N)c(O[C@H](C)CN(C)C)n2)ncc1-c1cnn(C)c1 [CCT244747],potency estimated from few doses,ATM; [1],0.179 µM
same,potency estimated from few doses,CHEK1,0.0397 µM
same,potency estimated from few doses,GRK6,1.23 µM
same,potency estimated from few doses,PDGFRB,1.49 µM
same,potency estimated from few doses,RET,0.112 µM
same,potency estimated from few doses,RPS6KA6,0.46 µM
